# Results from PubChem BioAssay (NCI).
# Where “and” joins values, the source holds several entries; their conditions need not be identical. Equal entries are not always repeated. This is part of a sample that, as a whole, favours compounds with a hit. Of some 83,000 tested, about 20% had one in any assay.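 The endpoint reported here, percent growth, reads 100 for growth as untreated, 0 for no net growth and -100 for all cells dead.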 Calls of active or inactive are those of the source. Rule for the calls: active = growth percent below 10; inactive = the rest.
# What was measured:
# Assay in all cases: NCI-60 one-dose screen, 48 h (100 = growth as untreated, 0 = no growth, -100 = all killed)
# Conditions in all cases: 10 µM unless noted
# HCT-15 colon = test system: HCT-15 colon
# HT29 colon = test system: HT29 colon
# SNB-75 CNS = test system: SNB-75 CNS
# SNB-19 CNS = test system: SNB-19 CNS
# U251 CNS = test system: U251 CNS
# PC-3 prostate = test system: PC-3 prostate
# SK-MEL-5 melanoma = test system: SK-MEL-5 melanoma
# UACC-62 melanoma = test system: UACC-62 melanoma
# LOX IMVI melanoma = test system: LOX IMVI melanoma
# SK-MEL-28 melanoma = test system: SK-MEL-28 melanoma
SMILES,growth (HCT-15 colon),growth (HT29 colon),growth (SNB-75 CNS),growth (SNB-19 CNS),growth (U251 CNS),growth (PC-3 prostate),growth (SK-MEL-5 melanoma),growth (UACC-62 melanoma),growth (LOX IMVI melanoma),growth (SK-MEL-28 melanoma)
C=CCN1C(=O)c2ccccc2C1=O,109% (inactive),122% (inactive),95.9% (inactive),98.1% (inactive),101% (inactive),96.6% (inactive),101% (inactive),90.8% (inactive),94.7% (inactive),108% (inactive)
COCCNC(C)=O,100% (inactive),108% (inactive),99.2% (inactive),104% (inactive),98.1% (inactive),101% (inactive),96.7% (inactive),99.9% (inactive),105% (inactive),112% (inactive)
Cc1c(O)nc(N)[nH]c1=O,106% (inactive),106% (inactive),102% (inactive),108% (inactive),100% (inactive),101% (inactive),113% (inactive),100% (inactive),99.4% (inactive),110% (inactive)
CC(=O)c1cccc(OC(=O)c2ccccc2)c1,127% (inactive),104% (inactive),101% (inactive),97.2% (inactive),103% (inactive),90.9% (inactive),108% (inactive),91.1% (inactive),87.4% (inactive),92.1% (inactive)
Clc1ccc(/C=C/c2ccc3ccccc3n2)cc1,26.6% (inactive) and 96.4% (inactive) and 81.7% (inactive),2.32% (active) and 79.3% (inactive) and 71.1% (inactive),-21.1% (active) and 98.7% (inactive) and 88.1% (inactive),42.2% (inactive) and 96.2% (inactive) and 98.8% (inactive),16.3% (inactive) and 95.6% (inactive) and 87.1% (inactive),31.3% (inactive) and 271% (inactive) and 92% (inactive),24.4% (inactive) and 88.9% (inactive) and 81.9% (inactive),43.1% (inactive) and 78.5% (inactive) and 75.8% (inactive),18.3% (inactive) and 83% (inactive) and 82.5% (inactive),57.5% (inactive) and 166% (inactive) and 101% (inactive)
ON=C(C1CCCCC1)C1CCCCC1,106% (inactive),103% (inactive),87.3% (inactive),100% (inactive),98.1% (inactive),98.1% (inactive),108% (inactive),91.8% (inactive),95.6% (inactive),102% (inactive)
Cc1cnc(N)s1,105% (inactive),100% (inactive),71.5% (inactive),91.4% (inactive),95.5% (inactive),88.9% (inactive),97.5% (inactive),90.7% (inactive),98.6% (inactive),99.1% (inactive)
CC(C)(C)C1CCC(=NO)CC1 (stereo not given),106% (inactive),95% (inactive),85.6% (inactive),96% (inactive),99.9% (inactive),86.7% (inactive),104% (inactive),99.4% (inactive),99.8% (inactive),110% (inactive)
Cc1cc(O)c(C(C)C)cc1N=O,94.3% (inactive) and 98.9% (inactive),114% (inactive) and 94.1% (inactive),96.7% (inactive),96.1% (inactive) and 99.4% (inactive),97.6% (inactive),109% (inactive) and 97.6% (inactive),99.6% (inactive) and 104% (inactive),99.7% (inactive) and 103% (inactive),88.5% (inactive) and 99.5% (inactive),110% (inactive) and 113% (inactive)
N#CC1c2ccccc2C=CN1C(=O)c1ccccc1 (stereo not given),111% (inactive) and 104% (inactive),112% (inactive) and 107% (inactive),92.1% (inactive) and 98% (inactive),103% (inactive) and 109% (inactive),101% (inactive) and 97.5% (inactive),92.4% (inactive) and 146% (inactive),97.1% (inactive) and 107% (inactive),97.4% (inactive) and 83.7% (inactive),102% (inactive) and 94.8% (inactive),103% (inactive) and 122% (inactive)
CCOCCC(=O)O,108% (inactive),104% (inactive),93.3% (inactive),109% (inactive),106% (inactive),91.7% (inactive),96.1% (inactive),102% (inactive),102% (inactive),109% (inactive)
COc1ccc(C(=O)C(O)c2ccc(OC)cc2)cc1 (stereo not given),110% (inactive) and 107% (inactive),106% (inactive) and 111% (inactive),98% (inactive) and 94.1% (inactive),109% (inactive) and 111% (inactive),105% (inactive) and 95.7% (inactive),93.9% (inactive) and 92.2% (inactive),105% (inactive),100% (inactive) and 105% (inactive),96.4% (inactive) and 98.4% (inactive),114% (inactive) and 109% (inactive)
O=C(/C=C/C=C/c1ccc2c(c1)OCO2)N1CCCCC1,101% (inactive) and 95.3% (inactive),99.5% (inactive) and 87.6% (inactive),112% (inactive) and 99.4% (inactive),97.2% (inactive) and 99.6% (inactive),95.1% (inactive) and 102% (inactive),97.7% (inactive) and 90% (inactive),97.7% (inactive) and 97.9% (inactive),92% (inactive) and 90% (inactive),97.7% (inactive) and 101% (inactive),129% (inactive) and 94.1% (inactive)
Clc1ccc2sc(-c3ccccc3)nc2c1,100% (inactive),95.1% (inactive),67.7% (inactive),97.6% (inactive),105% (inactive),88% (inactive),91% (inactive),86.2% (inactive),101% (inactive),106% (inactive)
CCC(C)(O)CCC(C)(O)CC (stereo not given),112% (inactive),113% (inactive),108% (inactive),105% (inactive),104% (inactive),98.6% (inactive),104% (inactive),108% (inactive),98.1% (inactive),124% (inactive)
Cn1c(N)c(N=O)c(=O)n(C)c1=O,105% (inactive) and 101% (inactive),111% (inactive) and 90.2% (inactive),86.9% (inactive) and 92.6% (inactive),99.8% (inactive) and 102% (inactive),92.9% (inactive) and 101% (inactive),96.2% (inactive) and 96.9% (inactive),137% (inactive) and 99.6% (inactive),103% (inactive) and 93.1% (inactive),100% (inactive),104% (inactive) and 100% (inactive)
OCCCc1ccccc1,100% (inactive),94.9% (inactive),88.7% (inactive),99.3% (inactive),95.6% (inactive),100% (inactive),103% (inactive),96.2% (inactive),107% (inactive),108% (inactive)
CCCCCCCCCCCCCCCCC(=O)O,102% (inactive),97.7% (inactive),101% (inactive),105% (inactive),98% (inactive),104% (inactive),100% (inactive),101% (inactive),98.4% (inactive),117% (inactive)
COc1ccc(-n2[nH]c3c(cnc4ccccc43)c2=O)cc1,96.1% (inactive) and 91.4% (inactive),95.1% (inactive) and 93.4% (inactive),98.1% (inactive),103% (inactive),107% (inactive),91.3% (inactive) and 97.4% (inactive),100% (inactive) and 98.7% (inactive),95.9% (inactive) and 87.9% (inactive),88% (inactive) and 105% (inactive),108% (inactive) and 100% (inactive)
CC(=O)c1cc2ccccc2o1,99.6% (inactive),95.4% (inactive),101% (inactive),108% (inactive),109% (inactive),99.9% (inactive),101% (inactive),102% (inactive),95.3% (inactive),96.6% (inactive)
